Assay outcomes deposited in PubChem BioAssay by several laboratories.
GIRK2 activator: Activators of human GIRK2-containing channels. P48051. HEK293 GIRK2/NPY4 cells, thallium flux fluorescence. activation (% efficacy), % for hits at 37.5 µM. 34,000 tested, under 10 active. AID 1259324;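 active = primary screen hit, no activity in plain HEK293 cells, and in GIRK2-only cells above 5% efficacy rising with concentration; inactive = the rest, including fluorescent compounds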;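 note: efficacy is normalized control-subtracted fluorescence 15 s after thallium addition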
GluA2 TARP mod: modulates AMPAR-stargazin complexes; O88602+P19491; HEK293 GluA2+stargazin, membrane potential dye (FDSS), glutamate EC50; hits were called plate by plate, in both directions; calls only at 30 µM; actives 3.5% (n = 40,000);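 active = any of four per-well response measures lying three or more SD from its plate-wide compound average, in either direction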
Of the large screens only hits and unclear results are named; the others gave an inactive call. The full list was thinned out, with hits kept by preference.

CC(NC(=O)C(=O)c1c[nH]c2ccccc12)c1ccccc1 (centres undefined)	GluA2 TARP mod active (no result: GIRK2 activator)
O=C(Cn1nc(-c2ccco2)c2sc(N3CCCCC3)nc2c1=O)NCc1ccc2c(c1)OCO2	none
Cc1ccc(NC(=O)Cn2cnc(C(C)C)cc2=O)c(C)c1	none
CCN(Cc1ccccc1)C(=O)C(=O)c1c[nH]c2ccccc12	GluA2 TARP mod active (no result: GIRK2 activator)
Cc1cc(C)c(S(=O)(=O)NCC(O)c2sccc2C)cc1C (centres undefined)	none
CCCCN1CC(c2nc3ccccc3n2CCOc2cccc(OC)c2)CC1=O (centres undefined)	none (no result: GIRK2 activator)
COc1ccc(SCCC(=O)Nc2ccc3c(c2)C(=O)NC3=O)cc1	GluA2 TARP mod active
CCOc1ccc2ccccc2c1C(=O)NCC(O)(c1ccco1)C1CC1 (centres undefined)	GluA2 TARP mod active
O=C(C1CC1)N1CCN(Cc2nnnn2-c2ccc(F)c(F)c2)CC1	none
CCN(CC)C(=O)CSc1ccnc2c1c(=O)n(C)c(=O)n2C	none
CC(C)Cn1c(=O)c2c(nc3n2CC(C)CN3c2ccc(Oc3ccccc3)cc2)n(C)c1=O (centres undefined)	none (no result: GIRK2 activator)
COc1ccccc1CNC(=O)C(=O)Nc1c(C(N)=O)oc2ccccc12	none
COC(=O)c1ccccc1NC(=O)CC1Nc2cccc3cccc(c23)NC1=O (centres undefined)	none (no result: GIRK2 activator)
Cn1c(SCC(=O)Nc2ccc(Cl)c(Cl)c2)nnc1-c1ccc(=O)n(C)c1	none
CN(C1CC1)S(=O)(=O)c1ccc(C(=O)Nc2ccc3c(c2)OCO3)cc1	GluA2 TARP mod active
CCOCCSc1ccnc2c1c(=O)n(C)c(=O)n2C	GluA2 TARP mod active (no result: GIRK2 activator)
O=C(NCC1(O)CCOCC1)c1cc(C(F)(F)F)cc(C(F)(F)F)c1	none (no result: GluA2 TARP mod)
O=C(C1CCCC1)N1CCc2ccc(NS(=O)(=O)Cc3ccccc3)cc21	GluA2 TARP mod active
O=C(CSc1nc(-c2ccco2)cc(C(F)(F)F)n1)N1CCSCC1	none (no result: GIRK2 activator)
CCc1c(C)nc(SCC(=O)Nc2cc(C(F)(F)F)ccc2Cl)[nH]c1=O	GluA2 TARP mod active (no result: GIRK2 activator)
COc1ccc(-n2c(COc3ccc4c(c3)OCO4)nnc2SCC(=O)c2ccccc2)cc1	none (no result: GIRK2 activator)
CCNc1nn(CC(=O)N2CCOc3ccc(C)cc32)c(N)c1-c1nc(-c2ccc(Cl)cc2)no1	none
COc1ccc(NC(=O)CS(=O)(=O)c2cccs2)cc1Cl	none
CSc1ncccc1C(=O)N1CCC(CNC(=O)c2cc(Cl)cc(Cl)c2)CC1	none
O=C1CCCCN1c1cccc(NC(=O)C2(c3ccc(F)cc3)CC2)c1	none (no result: GluA2 TARP mod)
O=C(CSc1ccc([N+](=O)[O-])cc1[N+](=O)[O-])Nc1cccc(C(F)(F)F)c1	GluA2 TARP mod active (no result: GIRK2 activator)
Cc1ccccc1-n1ncc2c(=O)n(CC(=O)N3CCC(C)CC3)cnc21	none (no result: GIRK2 activator)
Cc1[nH]c(=O)[nH]c(=O)c1CC(=O)NCc1ccco1	none
COc1ccc(NC(=O)c2cc(=O)c(OC)co2)c(OC)c1	GluA2 TARP mod active
N#Cc1nc(-c2ccc(S(=O)(=O)N3CCCCCC3)cc2)oc1NCCCn1ccnc1	GluA2 TARP mod active
Cc1cc(C(=O)N(Cc2ccsc2)C2CC2)no1	none (no result: GluA2 TARP mod)
Cc1ccc(Cn2c(N3CCN(CC(N)=O)CC3)nc3c2c(=O)[nH]c(=O)n3C)cc1	none (no result: GIRK2 activator)
COc1cccc2cc(-c3nnc(NC(=O)c4ccccc4)o3)oc12	none (no result: GIRK2 activator)
O=C(c1ccc(F)cc1F)N1CCN(c2ccc3nnc(-c4ccco4)n3n2)CC1	none
COc1cc(S(=O)(=O)Nc2cc(Cl)ccc2O)ccc1Cl	GluA2 TARP mod active
COc1ccc(NC(=O)Cn2ccn(-c3cc(C)cc(C)c3)c(=O)c2=O)cc1Cl	none (no result: GIRK2 activator)
COc1cccc(CN2CCN(S(=O)(=O)c3cc(Cl)ccc3OC)CC2)c1	none (no result: GIRK2 activator)
COc1cccc(C(=O)N(CCN2CCOCC2)c2nc3c(F)cccc3s2)c1	none
O=C(NCCN1CCOCC1)C(=O)Nc1ccc(F)c([N+](=O)[O-])c1	none
O=C(c1cccnc1)N1CCN(CCn2ccnc2)CC1	none (no result: GluA2 TARP mod)
CC(NC(=O)C(=O)NCC1CCN(Cc2ccsc2)CC1)c1ccccc1 (centres undefined)	none
Cc1cn2c3c(=O)[nH]c(=O)n(C)c3nc2n1C(CCC(N)=O)C(=O)O (centres undefined)	none
CCC(=O)NCCCS(=O)(=O)N1CCN(c2ccc(F)cc2)CC1	none
O=S(=O)(/C=C/c1ccccc1)N1CCN(c2ccc3nnc(-c4ccco4)n3n2)CC1	GluA2 TARP mod active
O=C(Nc1nc2ccc(Cl)cc2s1)c1cc(=O)c(OCc2ccc(F)cc2)co1	none
COC(=O)C1=CN(C)C=C(C(=O)OC)C1c1cc2c(cc1Cl)OCO2	none (no result: GIRK2 activator)
COc1cccc(C(=O)Nc2ccc3c(c2)N(C(=O)c2ccco2)CC3)c1OC	none
O=C(CSc1ccc(F)cc1)NCC1CCN(C(=O)c2ccccc2F)CC1	GluA2 TARP mod active
COc1cc(COCC2CCN(CC(=O)Nc3ccc(C(C)=O)cc3)CC2)cc(OC)c1	none
CC(=O)Nc1ccc(S(=O)(=O)NCC2CCN(Cc3cccs3)CC2)cc1	none (no result: GluA2 TARP mod)
COc1ccc(-c2nnc(NC(=O)C3CCCN3S(C)(=O)=O)o2)c(OC)c1 (centres undefined)	none
